A short description of assay [1]: Quantitative High-Throughput drug screen in 47 multiple myeloma cell lines against the NCATS MIPE library collection: KMS26_JCRB cell viability assay (AID 1918975). Further: nearly all actives have a fitted effect of over 45% in size.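 On viability (% of DMSO): 100% = DMSO-treated wells and 0% = wells with media only.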 The gist of the method:
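Relative luminescence from CellTiter-Glo served as the viability signal, referenced to DMSO-treated (100%) and cell-free medium (0%) controls. Treatment lasted 48 hours at 37C with 500 cells per well.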

The nature of assay [2]: Quantitative High-Throughput drug screen in 47 multiple myeloma cell lines against the NCATS MIPE library collection: MMM1_PLB cell viability assay (AID 1918976). Further: nearly all actives have a fitted effect of over 35% in size. The gist of the method:
(§1)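 Inhibition of viability over 48 h was scored by ATP content (CellTiter-Glo) in 500-cell wells. Zero and full viability were defined by media-only and DMSO-only wells.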

Assay [3] can be described thus: Quantitative High-Throughput drug screen in 47 multiple myeloma cell lines against the NCATS MIPE library collection: NCIH929_DSMZ cell viability assay (AID 1918978). Further: nearly all actives have a fitted effect of over 35% in size. In outline: as §1
Assay [4] in a line: Quantitative High-Throughput drug screen in 47 multiple myeloma cell lines against the NCATS MIPE library collection: OCIMY1_PLB cell viability assay (AID 1918979). Further: nearly all actives have a fitted effect of over 35% in size.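 On viability: 100% = DMSO-only wells and 0% = cell-free media-only wells.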 In outline: as §1
Assay [5] is described as follows: Quantitative High-Throughput drug screen in 47 multiple myeloma cell lines against the NCATS MIPE library collection: MM1S_ATCC cell viability assay (AID 1918980). Further: nearly all actives have a fitted effect of over 45% in size.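 On viability (% of control): 100% = wells with DMSO only and 0% = wells with media only.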 In outline:
as §1

Assay [6] is described as follows: Quantitative High-Throughput drug screen in 47 multiple myeloma cell lines against the NCATS MIPE library collection: LP1_DSMZ cell viability assay (AID 1918982). Further: nearly all actives have a fitted effect of over 35% in size. The gist of the method: as §1
Assay [7] in a line: Quantitative High-Throughput drug screen in 47 multiple myeloma cell lines against the NCATS MIPE library collection: KMS28PE_JCRB cell viability assay (AID 1918983). Further: nearly all actives have a fitted effect of over 35% in size. In outline: as §1
Assay [8] is described as follows: Quantitative High-Throughput drug screen in 47 multiple myeloma cell lines against the NCATS MIPE library collection: KMS34_JCRB cell viability assay (AID 1918985). Further: nearly all actives have a fitted effect of over 40% in size. The gist of the method:
as §1

A short description of assay [9]: Quantitative High-Throughput drug screen in 47 multiple myeloma cell lines against the NCATS MIPE library collection: OCIMY5_PLB cell viability assay (AID 1918988). Further: nearly all actives have a fitted effect of over 65% in size. The gist of the method: as §1
A short description of assay [10]: Quantitative High-Throughput drug screen in 47 multiple myeloma cell lines against the NCATS MIPE library collection: SKMM1_PLB cell viability assay (AID 1919863). Further: nearly all actives have a fitted effect of over 35% in size. Conditions: SKMM1 myeloma viability, CellTiter-Glo ATP, 48 h; viability: stronger effect = lower value. In outline:
as §1
Background: Cellular ATP, detected with luciferase, serves as a proxy for viable cell number.

Assay [11] in a line: Quantitative High-Throughput drug screen in 47 multiple myeloma cell lines against the NCATS MIPE library collection: XG6_PLB cell viability assay (AID 1919865). Further: nearly all actives have a fitted effect of over 40% in size.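 On viability (% of control): 100% = DMSO-only wells and 0% = media-only wells.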 In outline: as §1
The nature of assay [12]: Quantitative High-Throughput drug screen in 47 multiple myeloma cell lines against the NCATS MIPE library collection: XG1_PLB cell viability assay (AID 1919866). Further: nearly all actives have a fitted effect of over 35% in size. In outline:
as §1

The nature of assay [13]: Quantitative High-Throughput drug screen in 47 multiple myeloma cell lines against the NCATS MIPE library collection: MM1R_ATCC cell viability assay (AID 1918981). Further: nearly all actives have a fitted effect of over 35% in size. The gist of the method:
as §1

Assay [14] is described as follows: Quantitative High-Throughput drug screen in 47 multiple myeloma cell lines against the NCATS MIPE library collection: L363_DSMZ cell viability assay (AID 1918984). Further: nearly all actives have a fitted effect of over 40% in size. As to conditions: L363 myeloma viability, CellTiter-Glo ATP luminescence, 48 h; viability (% of control): at 45.8 µM (top of the series). In outline: as §1
The nature of assay [15]: Quantitative High-Throughput drug screen in 47 multiple myeloma cell lines against the NCATS MIPE library collection: OPM1_PLB cell viability assay (AID 1918989). Further: nearly all actives have a fitted effect of over 40% in size.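 On viability (% of control): 100% = DMSO-only wells and 0% = media-only wells.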 The gist of the method:
as §1

Assay [16] in a line: Quantitative High-Throughput drug screen in 47 multiple myeloma cell lines against the NCATS MIPE library collection: OCIMY7_PLB cell viability assay (AID 1918987). Further: nearly all actives have a fitted effect of over 65% in size. As to conditions: OCI-MY7 myeloma viability, CellTiter-Glo ATP, 48 h; viability (% of DMSO): at 45.8 µM (top of the series). The gist of the method: as §1
The nature of assay [17]: Quantitative High-Throughput drug screen in 47 multiple myeloma cell lines against the NCATS MIPE library collection: U266_ATCC cell viability assay (AID 1919864). Further: nearly all actives have a fitted effect of over 35% in size. The gist of the method:
as §1

The nature of assay [18]: Quantitative High-Throughput drug screen in 47 multiple myeloma cell lines against the NCATS MIPE library collection: MOLP8_DSMZ cell viability assay (AID 1918977). Further: nearly all actives have a fitted effect of over 45% in size.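 On viability (% of control): 100% = DMSO-only wells and 0% = media-only wells without cells.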 In outline:
as §1

Records with an inconclusive call do not appear. Values without a mark were called inactive. The source made the active and inactive calls. The call rests on the fitted dose curve; in most records, active means well fitted curve in the direction sought with a large enough effect; inconclusive means small, poorly fitted or top-dose-only effect, or another doubt; inactive means no such curve, though single readings can be large; an effect the other way counts as inactive or inconclusive.
Potency means the concentration at half of the fitted maximal effect.

Turning to `CN(C)N=Nc1nc[nH]c1C(N)=O`, the Potency in assay [1] is 20.9 µM (active); in assay [2], 4.69 µM (active); in assay [9], 20.9 µM (active); in assay [11] it was 5.26 µM (active); in assay [12], 2.64 µM (active). The Potency result in assay [3], in assay [4], in assay [5], in assay [6], in assay [7] and in assay [8] was “inactive” throughout. The viability (commonly a read-out of living cells in per cent, often relative to untreated cells) in [10] is 140%.
`Fc1ccc(CNc2ncnc3ccc(F)cc23)cc1`: the Potency result in assay [1] was “inactive”. Further, the Potency in [2] was 4.18 µM (active); in assay [3], 16.6 µM (active); in assay [4] it was 14.8 µM (active); in [5] it was 14.8 µM (active); in assay [13] it was 10.5 µM (active); in assay [6] it was 2.64 µM (active). The Potency was 11.8 µM (active) in assay [7]; 5.26 µM (active) in [14]; 16.6 µM (active) in [9]; 16.6 µM (active) in [15]; 14.8 µM (active) in assay [11]. The viability in [10] is 104%.
For the compound `C=C1[C@H](n2cnc3c(=O)[nH]c(N)nc32)C[C@H](O)[C@H]1CO`, the Potency result in assay [1], in assay [4] and in assay [11] was “inactive” in each case. Further, the Potency was 3.72 µM (active) in assay [2]; 20.9 µM (active) in assay [3]; 14.8 µM (active) in assay [5]; 5.9 µM (active) in [13]; 1.18 µM (active) in assay [16]; 2.35 µM (active) in [15]. Further, the Potency in assay [17] is 14.8 µM (active); in assay [12], 1.18 µM (active).
As for `CCN1C[C@H](C)n2c(c(O)c3c(=O)n(Cc4ccc(F)c(Cl)c4)nc(C(=O)NC)c32)C1=O`, the Potency entry in assay [1], in assay [3], in assay [4], in assay [5], in assay [7] and in [14] was “inactive” each time. The Potency entry in [8], in [15], in assay [17] and in assay [11] was “inactive” each time. The Potency is 2.64 µM (active) in [2] and 3.32 µM (active) in assay [13].
With `O=C(CO)N1CCC(c2[nH]nc(-c3ccc(Cl)cc3)c2-c2ccncn2)CC1`, the Potency entry in assay [1], in assay [18], in assay [4], in assay [8], in assay [17] and in assay [12] was “inactive” each time. Further, the Potency was 0.148 µM (active) in [2]; 0.662 µM (active) in assay [13]; 0.332 µM (active) in assay [7]; 3.32 µM (active) in assay [15]; 0.59 µM (active) in [10].
As to `C[C@@H]1CC=CC=CC=CC=C[C@@H](O[C@@H]2O[C@H](C)[C@@H](O)[C@H](N)[C@H]2O)C[C@@H]2O[C@](O)(C[C@@H](O)C[C@@H]3O[C@@H]3C=CC(=O)O1)C[C@H](O)[C@@H]2C(=O)O`, in [1], the Potency entry was “inactive”. Moreover, the Potency in [2] is 23.5 µM (active); in assay [3], 16.6 µM (active); in assay [4] it was 9.35 µM (active); in [5], 20.9 µM (active); in assay [13] it was 14.8 µM (active); in assay [7], 14.8 µM (active). In addition, the Potency in assay [8] is 18.7 µM (active); in assay [16], 2.96 µM (active); in assay [9], 11.8 µM (active); in assay [15] it was 16.6 µM (active); in [12], 4.69 µM (active).
With `COc1ccc2cc1Oc1ccc(cc1)C[C@H]1c3cc(c(OC)cc3CCN1C)Oc1c(OC)c(OC)cc3c1[C@H](C2)N(C)CC3`, the Potency in [1] was 14.8 µM (active); in assay [2], 6.62 µM (active); in [3] it was 20.9 µM (active); in assay [4], 18.7 µM (active); in [5] it was 18.7 µM (active); in [13] it was 13.2 µM (active). Further, the Potency in assay [7] is 14.8 µM (active); in assay [8] it was 14.8 µM (active); in [9], 16.6 µM (active); in assay [15], 18.7 µM (active); in assay [17] it was 18.7 µM (active); in assay [11], 14.8 µM (active). The Potency in [12] was 10.5 µM (active).
Take `Cc1cnc(CNC(=O)c2c(=O)c3ccc(N4CCCN(C)CC4)nc3n3c2sc2ccccc23)cn1`: the Potency in assay [1] was 12.9 µM (active); in [2], 9.11 µM (active); in [18], 9.11 µM (active); in [5] it was 2.88 µM (active); in [13], 7.24 µM (active); in [7] it was 12.9 µM (active). The Potency in [9] is 10.2 µM (active); in [10], 5.75 µM (active); in [17] it was 1.82 µM (active); in assay [11] it was 5.12 µM (active). Also, in assay [12], the Potency entry is “inactive”.
Consider `O=S(=O)(O)c1ccc2cc(N=Nc3cc(S(=O)(=O)O)c4cccnc4c3O)ccc2c1`, for which the Potency in assay [1] is 20.9 µM (active); in assay [2], 3.72 µM (active); in assay [3], 7.43 µM (active); in assay [5], 13.2 µM (active); in assay [13] it was 20.9 µM (active); in assay [7] it was 18.7 µM (active). Besides, the Potency is 9.35 µM (active) in assay [9]; 13.2 µM (active) in [15]; 18.7 µM (active) in assay [10]; 13.2 µM (active) in assay [17]; 5.9 µM (active) in assay [12]. Also, in assay [4], the Potency entry was “inactive”.
With `CC(C)C[C@@H](C(=O)N[C@H](C(=O)OC1CCCC1)c1ccccc1)[C@H](O)C(=O)NO`, the Potency is 18.7 µM (active) in assay [1]; 23.5 µM (active) in assay [2]; 23.5 µM (active) in assay [18]; 16.6 µM (active) in assay [4]; 20.9 µM (active) in [5]; 18.7 µM (active) in assay [13]. For the same compound, the Potency is 23.5 µM (active) in assay [7]; 14.8 µM (active) in [16]; 20.9 µM (active) in assay [9]; 20.9 µM (active) in assay [10]; 14.8 µM (active) in assay [11].
On to `CCCC1OC2C[C@@H]3[C@H]4CCC5=CC(=O)C=C[C@]5(C)[C@H]4C(O)C[C@]3(C)[C@]2(C(=O)CO)O1` (some centres undefined), for which the Potency entry in assay [1], in [4], in assay [11] and in assay [12] was “inactive” each time. For the same compound, the Potency is 0.0066 µM (active) in [2]; 0.296 µM (active) in [3]; 20.9 µM (active) in [7]; 0.0662 µM (active) in assay [14]; 0.0372 µM (active) in assay [9]; 16.6 µM (active) in assay [17].
As for `COc1cc2c(cc1Cc1cccc(Cl)c1F)c(=O)c(C(=O)O)cn2[C@H](CO)C(C)C`, the Potency was 20.9 µM (active) in assay [1]; 16.6 µM (active) in assay [2]; 13.2 µM (active) in assay [18]; 18.7 µM (active) in assay [3]; 16.6 µM (active) in [5]; 20.9 µM (active) in assay [8]. In addition, the Potency in assay [16] is 18.7 µM (active); in assay [9], 7.43 µM (active); in assay [11] it was 18.7 µM (active); in assay [12], 18.7 µM (active).
With `c1ccc(-c2oc3ncnc(NC[C@@H]4CCCO4)c3c2-c2ccccc2)cc1`, the Potency in assay [1] was 18.7 µM (active); in assay [2], 20.9 µM (active); in [5] it was 18.7 µM (active); in assay [13] it was 23.5 µM (active); in [7] it was 26.4 µM (active); in [9], 14.8 µM (active). The Potency in [15] is 13.2 µM (active); in assay [17], 16.6 µM (active); in assay [11] it was 10.5 µM (active). Besides, the Potency entry in assay [3] and in [4] was “inactive” each time.

For the origin of these results see PubChem BioAssay (NCATS).
